About 79,000 compounds went through this panel and 15% of them were active in at least one assay; those are over-represented in the sample as a whole. The source made the active and inactive calls. Cut-off read from the data, not from the text of the source: active = growth inhibition above about 70%; inactive = the rest.
Assays:
[1] = NCI Yeast Anticancer Drug Screen. Data for the rad52 strain (AID 147);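 note: 0% = growth of vehicle-treated control cultures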; conditions: S. cerevisiae rad52 mutant growth inhibition, active compounds read high
Outline: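 DNA repair-defective yeast; compound exposure; growth scored against vehicle controls.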

[2] = NCI Yeast Anticancer Drug Screen. Data for the wt1 strain (AID 149);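 note: 0% = growth of vehicle-treated wt1 cultures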; conditions: S. cerevisiae wt1 strain (SPY 50644) growth inhibition, active compounds read high
Outline: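 Yeast wt1 strain exposed to compounds; growth inhibition measured relative to vehicle-treated controls.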

[3] = NCI Yeast Anticancer Drug Screen. Data for the rad50EPP+ strain (AID 151);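 note: 0% = growth of vehicle-treated control cultures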; conditions: S. cerevisiae rad50 mutant strain, active compounds read high
Outline: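 rad50EPP+ yeast treated with test compounds. Readout: growth vs vehicle control.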

[4] = NCI Yeast Anticancer Drug Screen. Data for the mgt1 strain (AID 153); conditions: S. cerevisiae mgt1 mutant growth inhibition, active compounds read high
Outline: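 Growth inhibition relative to vehicle controls was scored for the mgt1 yeast strain after compound exposure.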

[5] = NCI Yeast Anticancer Drug Screen. Data for the rad50 strain (AID 155);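 note: 0% = growth of vehicle-only cultures of the same strain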; conditions: S. cerevisiae rad50 strain growth inhibition, active compounds read high
Outline: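 Yeast carrying a defined DNA repair defect were exposed to test compounds, and growth was compared with vehicle-treated controls to give percent inhibition.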

[6] = NCI Yeast Anticancer Drug Screen. Data for the rad14 strain (AID 159);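 note: 0% = growth of vehicle-treated control cultures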; conditions: S. cerevisiae rad14 strain growth inhibition, active compounds read high
Outline: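 Yeast cells carrying a defined DNA-repair defect were exposed to compounds, and growth inhibition was calculated relative to vehicle-treated control cultures.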

[7] = NCI Yeast Anticancer Drug Screen. Data for the sgs1 mgt1 strain (AID 161);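 note: 0% = growth of cultures given vehicle only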; conditions: S. cerevisiae sgs1 mgt1 strain, active compounds read high
Outline: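 Percent growth inhibition was derived by comparing compound-exposed mutant yeast with vehicle-exposed cultures. The strain carries alterations in DNA damage repair.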

[8] = NCI Yeast Anticancer Drug Screen. Data for the CLN2oe strain (AID 163);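 note: 0% = growth of vehicle-only control cultures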; conditions: S. cerevisiae CLN2oe strain, active compounds read high
Outline: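 Compound-treated yeast; growth vs vehicle ctrl = % inhibition. Genetically altered strain (cell-cycle control).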

[9] = NCI Yeast Anticancer Drug Screen. Data for the cln2 rad14 strain (AID 165);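 note: 0% = growth equal to vehicle treated cultures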; conditions: S. cerevisiae cln2 rad14 strain, active compounds read high
Outline: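 Growth inhibition, relative to vehicle-treated controls, is the read-out. The test organism is a yeast strain with defined genetic alterations, cln2 rad14.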

[10] = NCI Yeast Anticancer Drug Screen. Data for the bub3 strain (AID 167); conditions: S. cerevisiae bub3 mutant strain, active compounds read high
Outline: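 Compounds were applied to a genetically altered yeast strain carrying a cell-cycle control defect. Growth inhibition was scored against vehicle-treated controls.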

[11] = NCI Yeast Anticancer Drug Screen. Data for the wt2 strain (AID 169);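 note: 0% = growth of vehicle-treated yeast cultures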; conditions: S. cerevisiae wt2 strain growth inhibition, active compounds read high
Outline: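 Compound exposure of yeast; growth compared with vehicle controls; inhibition reported.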

[12] = NCI Yeast Anticancer Drug Screen. Data for the mlh1 strain (AID 171);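 note: 0% = growth of vehicle-treated control cultures of the same strain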; conditions: S. cerevisiae mlh1 strain growth inhibition, active compounds read high
Outline: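 Compounds are applied to a genetically altered yeast strain, and its growth is compared with that of vehicle-treated cultures to give percent inhibition.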

[13] = NCI Yeast Anticancer Drug Screen. Data for the sgs1 strain (AID 173);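 note: 0% = growth of vehicle-only control cultures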; conditions: S. cerevisiae sgs1 mutant, active compounds read high
Outline: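 Compounds applied to genetically altered yeast; growth compared with vehicle-treated cultures to give % inhibition.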

[14] = NCI Yeast Anticancer Drug Screen. Data for the mlh1 rad18 strain (AID 175); conditions: S. cerevisiae mlh1 rad18 strain growth inhibition, active compounds read high
Outline: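 Cells of a genetically altered yeast strain, deficient in DNA damage repair, were treated with compound. Their growth was then compared with that of vehicle-treated cultures to give inhibition.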

[15] = NCI Yeast Anticancer Drug Screen. Data for the rad18 strain (AID 177); conditions: S. cerevisiae rad18 mutant growth inhibition, active compounds read high
Outline: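 Compounds are applied to a repair-deficient yeast strain, and growth is compared with that of vehicle-treated cultures to give percent inhibition.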

[16] = NCI Yeast Anticancer Drug Screen. Data for the mec2-1 strain (AID 157); conditions: S. cerevisiae mec2-1 strain, active compounds read high
Outline: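 Growth inhibition is read against vehicle-treated controls after compound exposure of the mec2-1 yeast strain, which is defective in DNA damage repair or cell cycle control.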

[17] = at 5.0 µM (retest, dose inferred, filed as 0.5)
[18] = at 50.0 µM (retest, dose inferred, filed as 5.0)

Measured: growth inhibition

CC(=O)Oc1cc(-c2cc(OC(C)=O)c(OC(C)=O)c3ccccc23)c2ccccc2c1OC(C)=O
inactive: [1]; at 1.2 µM 3% | [1]; at 3.7 µM 4% | [1]; at 11.0 µM 7% | [1]; at 33.0 µM 13% | [2]; at 1.2 µM 8% | [2]; at 3.7 µM 12% | [2]; at 11.0 µM 10% | [2]; at 33.0 µM 12% | [2]; at 100.0 µM 59% | [3]; at 1.2 µM 3% | [3]; at 3.7 µM 6% | [3]; at 11.0 µM 12% | [3]; at 33.0 µM 19% | [3]; at 100.0 µM 21% | [4]; at 1.2 µM 5% | [4]; at 3.7 µM 5% | [4]; at 11.0 µM 5% | [4]; at 33.0 µM 13% | [5]; at 1.2 µM 4% | [5]; at 3.7 µM 8% | [5]; [17] 22% | [5]; at 11.0 µM 12% | [5]; at 33.0 µM 24% | [6]; at 1.2 µM 1% | [6]; at 3.7 µM 3% | [6]; at 11.0 µM 7% | [6]; at 33.0 µM 43% | [7]; [17] 24% | [8]; at 1.2 µM 3% | [8]; at 3.7 µM 0% | [8]; at 11.0 µM -5% | [8]; at 33.0 µM -2% | [8]; at 100.0 µM 57% | [9]; [17] 7% | [9]; [18] 56% | [9]; at 50.0 µM 38% | [10]; at 1.2 µM 3% | [10]; at 3.7 µM 4% | [10]; [17] 17% | [10]; at 11.0 µM 7% | [10]; at 33.0 µM 26% | [11]; at 1.2 µM 10% | [11]; at 3.7 µM 9% | [11]; at 11.0 µM 8% | [11]; at 33.0 µM 11% | [12]; at 1.2 µM 1% | [12]; at 3.7 µM 3% | [12]; at 11.0 µM 6% | [12]; at 33.0 µM 23% | [13]; at 1.2 µM 7% | [13]; at 3.7 µM 10% | [13]; at 11.0 µM 11% | [13]; at 33.0 µM 16% | [14]; [17] 19% | [15]; at 1.2 µM 1% | [15]; at 3.7 µM 6% | [15]; at 11.0 µM 10% | [15]; at 33.0 µM 26%
active: [1]; at 100.0 µM 79% | [4]; at 100.0 µM 82% | [5]; [18] 82% | [5]; at 50.0 µM 83.5% | [5]; at 100.0 µM 86% | [6]; at 100.0 µM 95% | [7]; [18] 85% | [7]; at 50.0 µM 87% | [10]; [18] 93% | [10]; at 50.0 µM 86.8% | [10]; at 100.0 µM 87% | [11]; at 100.0 µM 86% | [12]; at 100.0 µM 93% | [13]; at 100.0 µM 82% | [14]; [18] 96% | [14]; at 50.0 µM 93.6% | [15]; at 100.0 µM 90%

CC1=C(C)Cc2c(O)ccc(O)c2C1
active: [5]; [18] 99% | [5]; at 50.0 µM 94.5% | [5]; at 100.0 µM 93% | [7]; [18] 98% | [9]; [18] 98% | [10]; [17] 94% | [10]; [18] 99% | [10]; at 50.0 µM 83% | [14]; [18] 99% | [14]; at 50.0 µM 93.2% | [15]; at 100.0 µM 93%
inactive: [1]; at 1.2 µM 1% | [1]; at 3.7 µM 12% | [1]; at 11.0 µM 25% | [1]; at 33.0 µM 20% | [1]; at 100.0 µM 61% | [2]; at 1.2 µM -1% | [2]; at 3.7 µM -3% | [2]; at 11.0 µM -3% | [2]; at 33.0 µM -3% | [2]; at 100.0 µM -20% | [3]; at 1.2 µM 20% | [3]; at 3.7 µM 46% | [3]; at 11.0 µM 67% | [3]; at 33.0 µM 43% | [3]; at 100.0 µM 58% | [4]; at 1.2 µM -2% | [4]; at 3.7 µM 2% | [4]; at 11.0 µM 6% | [4]; at 33.0 µM -1% | [4]; at 100.0 µM 29% | [5]; at 1.2 µM 1% | [5]; at 3.7 µM 17% | [5]; [17] -9% | [5]; at 11.0 µM 38% | [5]; at 33.0 µM 33% | [6]; at 1.2 µM 2% | [6]; at 3.7 µM 9% | [6]; at 11.0 µM 18% | [6]; at 33.0 µM 13% | [6]; at 100.0 µM 47% | [7]; [17] 5% | [7]; at 50.0 µM 33.8% | [8]; at 1.2 µM -10% | [8]; at 3.7 µM -8% | [8]; at 11.0 µM -7% | [8]; at 33.0 µM -11% | [8]; at 100.0 µM 33% | [9]; [17] 31% | [9]; at 50.0 µM 48.9% | [10]; at 1.2 µM -3% | [10]; at 3.7 µM -5% | [10]; at 11.0 µM -4% | [10]; at 33.0 µM 3% | [10]; at 100.0 µM 63% | [11]; at 1.2 µM -12% | [11]; at 3.7 µM -6% | [11]; at 11.0 µM -4% | [11]; at 33.0 µM 3% | [11]; at 100.0 µM -4% | [12]; at 1.2 µM -1% | [12]; at 3.7 µM 5% | [12]; at 11.0 µM 12% | [12]; at 33.0 µM 6% | [12]; at 100.0 µM 44% | [13]; at 1.2 µM -21% | [13]; at 3.7 µM -5% | [13]; at 11.0 µM -9% | [13]; at 33.0 µM 7% | [13]; at 100.0 µM 67% | [14]; [17] 52% | [15]; at 1.2 µM 0% | [15]; at 3.7 µM 10% | [15]; at 11.0 µM 18% | [15]; at 33.0 µM 14%

COC(=O)C1=C(C(=O)OC)C2(C)C=CC1O2 (stereo not drawn)
inactive: [1]; at 1.2 µM -1% | [1]; at 3.7 µM -4% | [1]; at 11.0 µM 21% | [2]; at 1.2 µM 0% | [2]; at 3.7 µM 7% | [2]; at 11.0 µM 30% | [2]; at 33.0 µM 62% | [3]; at 1.2 µM -11% | [3]; at 3.7 µM -34% | [3]; at 11.0 µM -12% | [3]; at 33.0 µM 20% | [3]; at 100.0 µM 19% | [4]; at 1.2 µM -4% | [4]; at 3.7 µM -9% | [4]; at 11.0 µM -3% | [4]; at 33.0 µM 32% | [5]; at 1.2 µM -15% | [5]; at 3.7 µM -13% | [5]; [17] -135% | [5]; at 11.0 µM 7% | [5]; [18] 53% | [16]; at 1.2 µM -2% | [16]; at 3.7 µM -1% | [16]; [17] -43% | [16]; at 11.0 µM 1% | [16]; at 33.0 µM 26% | [16]; [18] 43% | [7]; [17] -55% | [7]; [18] 63% | [9]; [17] -46% | [9]; [18] -7% | [9]; at 50.0 µM 19.1% | [10]; at 1.2 µM -9% | [10]; at 3.7 µM -3% | [10]; [17] -62% | [10]; at 11.0 µM 10% | [11]; at 1.2 µM -4% | [11]; at 3.7 µM -3% | [11]; at 11.0 µM 52% | [12]; at 1.2 µM -14% | [12]; at 3.7 µM -10% | [12]; at 11.0 µM -7% | [12]; at 33.0 µM 52% | [13]; at 1.2 µM -4% | [13]; at 3.7 µM -4% | [13]; at 11.0 µM 33% | [14]; [17] -114% | [14]; [18] 48% | [15]; at 1.2 µM -10% | [15]; at 3.7 µM -6% | [15]; at 11.0 µM 10% | [15]; at 33.0 µM 62%
active: [1]; at 33.0 µM 70% | [1]; at 100.0 µM 91% | [2]; at 100.0 µM 93% | [4]; at 100.0 µM 86% | [5]; at 33.0 µM 72% | [5]; at 50.0 µM 81.2% | [5]; at 100.0 µM 91% | [16]; at 50.0 µM 86.8% | [16]; at 100.0 µM 87% | [7]; at 50.0 µM 82.2% | [10]; at 33.0 µM 75% | [10]; [18] 74% | [10]; at 50.0 µM 89.6% | [10]; at 100.0 µM 94% | [11]; at 33.0 µM 91% | [11]; at 100.0 µM 97% | [12]; at 100.0 µM 90% | [13]; at 33.0 µM 84% | [13]; at 100.0 µM 95% | [14]; at 50.0 µM 86.2% | [15]; at 100.0 µM 89%

From PubChem BioAssay (NCI)
